The source of these data is PubChem BioAssay (NCI).

The structures appear in SMILES notation. Values joined by “and” are separate entries in the source; they are usually repeats but may differ in a detail not shown here. Equal values may be shown once. The panel holds about 79,000 compounds, 15% with a hit somewhere; the sample as a whole holds those more often. Values without a mark were called inactive. No stated cut-off is given here; in the data, active means growth inhibition above about 70%; inactive means the rest.

The nature of this assay: NCI Yeast Anticancer Drug Screen. Data for the sgs1 mgt1 strain (AID 161).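 Further: 0% = growth of cultures given vehicle only.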 The following applies: S. cerevisiae sgs1 mgt1 strain, hits give high values; at 50.0 µM unless noted. A digest of the protocol:
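Test agents were incubated with a DNA-repair-mutant yeast strain. Growth was then read and compared against vehicle-treated controls.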
On to `CNC(=S)NCOCCOC(C)=O`, for which the growth inhibition is 15.2%.

For the molecule `O=C(Cc1ccccc1)CC(CC(=O)Cc1ccccc1)c1ccccc1`, the growth inhibition was 6.6%.

For the molecule `O=CC(CO)C(C=O)n1ncc2ccccc21` (stereo not given), the growth inhibition is 28.3%. The result for `[CH3][Sn]([CH3])([S]P(=S)(c1ccccc1)c1ccccc1)[S]P(=S)(c1ccccc1)c1ccccc1` reads 18.7%; that for `N=c1oc(-c2ccccc2)cc2ccccc12`, -12.3%; that for `COc1cc(OC)c2c(c1)OC(c1cccnc1)C(c1ccccc1)C2=O` (stereo not given), -5%. The value for `O=C1C=CC(=Nc2ccc3c(c2)-c2ccccc2C3)O1` was 5.05%. The result for `COC(=O)Nc1ccc(Cc2ccc(NC(=O)OC)cc2)cc1` reads 27.5%. In the case of `Cc1nc(N(C)C)oc(=O)c1CCc1ccccc1`, the growth inhibition was -0.9%. The value for `CCN(CC)c1ccc(N=Nc2ccc(-c3nc4cccnc4o3)cc2)cc1` was -22.9%; that for `CCCCCCCCCCCCCCCCCC(=O)CBr` was 10.9%. The value for `C(=Nc1cccc2ccccc12)c1cccs1` was 2.6%. The value for `COC(=O)c1ccccc1-c1ccccc1C(=O)O` was -5.45%. For the molecule `C#CCOC(=O)Nc1ccccc1`, the growth inhibition is -8.7% and -8.65%. The value for `CC1=Nc2ccc([N+](=O)[O-])cc2C1(C)C` was -7.55%.

Regarding `CCOC(Cn1ccc[n+]1CC(=O)c1ccccc1)OCC`, the growth inhibition is -10.8%.

Take `Cc1nc(C(N)=S)sc1C(=O)C/C(=N/N)C(=O)Nc1ccc(Cl)cc1`: the growth inhibition was 3.2%. For `Cc1nc(CO)c(-c2ccc([N+](=O)[O-])cc2)o1`, the growth inhibition was -8.75%. As for `CCOC(=O)C1=C(O)C[C@]2(O)C3CC=C(C)[C@@H]4CCO[C@](OC)(C[C@H]2C1)[C@]34C(=O)OC` (stereo not given in full), the growth inhibition was 8.35%.

`CN1CC(c2ccccc2)C(O)(C2(c3ccccc3)CN(C)CC(c3ccccc3)C2=O)C(c2ccccc2)C1` (stereo not given): the growth inhibition is -30.4%. For `COc1ccc(C(=O)CN2CCN(c3ccccc3)CC2)cc1`, the growth inhibition was 17.1%. As for `COc1ccc2c(c1)OC[C@@H]1c3cc(NS(=O)(=O)c4ccccc4)cc(OCc4ccccc4)c3O[C@H]21`, the growth inhibition was -13.5%.

Regarding `CN(C)Cc1cc(C(=O)/C=C/c2ccc(Cl)c(Cl)c2)cc(CN(C)C)c1O`, the growth inhibition was 6.3%. The result for `N#Cc1c(-c2ccc(Cl)cc2)c(-c2ccc(Cl)cc2)nn(CCOC(=O)CCC(=O)OCCn2nc(-c3ccc(Cl)cc3)c(-c3ccc(Cl)cc3)c(C#N)c2=O)c1=O` reads 5.5%. The result for `CN(C)C(=O)C(c1ccccc1)C(c1ccccc1)N(C)C=O` (stereo not given) reads 0.2%; that for `Cc1ccc(S(=O)(=O)NC(=O)NNc2ccc(F)cc2)cc1`, 1.65%. The value for `CCSc1[nH]c(Nc2nc(-c3ccccc3)n(-c3ccccc3)n2)c(C(N)=O)c1C(N)=O` was 7.8%; that for `CO[C@@H]1C2=CC=CC=C[C@H]2n2c(=O)n(-c3ccccc3)c(=O)n21` was 18.4%; that for `Cn1nc(-c2ccccc2)c(C(=O)/C=C/c2ccccc2)c(N2CCCCC2)c1=O` was -11.5%.

Take `CC(=O)[C@@]1(O)CC[C@H]2[C@@H]3CC[C@@H]4C[C@H](O)CC[C@]4(C)[C@H]3[C@H](O)C[C@@]21C`: the growth inhibition was 8%. Turning to `COc1ccc(/C(C)=N/NC(=O)c2ccncc2)cc1OC`, the growth inhibition was -18.6%. On to `CCCCCCCCSC(=N)N`, for which the growth inhibition was 1.95%. The result for `O=C(NO)/C(CC(=O)c1cccc(O)c1)=N\O` reads -7.35%; that for `CN(C)c1ccc(/C=C2\C(=O)/C(=C\c3ccc(N(C)C)cc3)c3ccccc32)cc1`, -13.8%. The value for `CCS(=O)(=O)c1ccc(NC(=O)OC2CCC3(C)C(=CCC4C3CCC3(C)C(C(C)CCCC(C)C)CCC43)C2)cc1` (stereo not given) was 10.2%; that for `O=C1CC(Br)C(c2ccccc2)(c2ccccc2)O1` (stereo not given) was 33.6%; that for `O=C(OCC1OCOC2C(COC(=O)c3ccccc3)OCOC12)c1ccccc1` (stereo not given) was 8.05%. The result for `O=[N+]([O-])c1ccc(N(CCO)CCO)cc1` reads -1.75%. Regarding `Cc1ccc(NC(=O)C(=O)CC(=O)c2sc(Nc3c(C)cccc3C)nc2C)cc1C`, the growth inhibition is 1.85%.

Take `COC1CCC(/C=C(\C#N)C2CCC(C)CC2)CC1` (stereo not given): the growth inhibition was 43.9%.
